Measured values: PubChem BioAssay (NCI)
About 79,000 compounds went through this panel and 15% of them were active in at least one assay; those are over-represented in the sample as a whole. Rule as the data show it: active = growth inhibition above about 70%; inactive = the rest.

Columns and labels:
[1] = NCI Yeast Anticancer Drug Screen. Data for the rad50 strain (AID 155);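 also: 0% = growth of vehicle-only cultures of the same strain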; details: S. cerevisiae rad50 strain growth inhibition; at 50.0 µM; hits give high values
Method in brief: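 Inhibition values express reduced yeast growth in compound-treated cultures relative to vehicle-treated controls.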

[2] = NCI Yeast Anticancer Drug Screen. Data for the mec2-1 strain (AID 157); details: S. cerevisiae mec2-1 strain, at 50.0 µM, hits give high values
Method in brief: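 Mutant yeast (mec2-1) grown with compound; growth inhibition relative to vehicle control reported.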

[3] = NCI Yeast Anticancer Drug Screen. Data for the sgs1 mgt1 strain (AID 161);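 also: 0% = growth of cultures given vehicle only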; details: S. cerevisiae sgs1 mgt1 strain, at 50.0 µM, hits give high values
Method in brief: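 Percent growth inhibition was derived by comparing compound-exposed mutant yeast with vehicle-exposed cultures. The strain carries alterations in DNA damage repair.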

[4] = NCI Yeast Anticancer Drug Screen. Data for the cln2 rad14 strain (AID 165);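 also: 0% = growth equal to vehicle treated cultures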; details: S. cerevisiae cln2 rad14 strain, at 50.0 µM, hits give high values
Method in brief: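 Readout is yeast growth inhibition versus vehicle-treated controls, using a strain with cln2 and rad14 alterations exposed to compound.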

[5] = NCI Yeast Anticancer Drug Screen. Data for the bub3 strain (AID 167); details: S. cerevisiae bub3 mutant strain, at 50.0 µM, hits give high values
Method in brief: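 Steps: expose the mutant yeast strain to compound; grow alongside vehicle-treated cultures; measure growth; express inhibition against the vehicle cultures.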

[6] = NCI Yeast Anticancer Drug Screen. Data for the mlh1 rad18 strain (AID 175); details: S. cerevisiae mlh1 rad18 strain growth inhibition; at 50.0 µM; hits give high values
Method in brief: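 Genetically defined yeast (DNA repair-deficient) exposed to compounds; growth inhibition determined relative to vehicle.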

Measured: growth inhibition

CCc1cc(COC(C)=O)on1
inactive: [1] 5.35% | [2] -18.5% | [3] -8.4% | [4] -35.9% | [5] -1.9% | [6] -2.6%

CC(=O)c1cccc(NC(=O)N2CCN(c3ccccc3)CC2)c1
inactive: [1] 11.4% | [2] 34% | [3] 20% | [4] 1.25% | [5] 23.9% | [6] 16.6%

OC(CSCc1ccccc1)c1ccccc1 (stereo unspecified)
inactive: [1] -17.8% | [2] 2.45% | [3] -7.95% | [4] -43% | [5] -2.2% | [6] 3.1%

COC(=O)c1ccccc1NC(=O)Nc1ccc(SC)cc1
inactive: [1] -2% | [2] 24.4% | [3] 19.6% | [4] -8.65% | [5] 31.2% | [6] 14.3%

COc1ccc(C(=O)/C=C/c2ccc(OCC(=N)N)cc2)cc1
inactive: [1] -31.1% | [2] -38.6% | [3] -18.8% | [4] -27.4% | [5] -15.8% | [6] -23.6%

COc1ccc(-c2cc(C(=O)O)c3cc4ccccc4cc3n2)cc1Br
inactive: [1] 8.6% | [2] -15.9% | [3] 13.7% | [4] 24.3% | [5] 2.95% | [6] 10.9%

COc1ccccc1C(OC)c1ccccc1C(=O)O (stereo unspecified)
inactive: [1] -10.9% | [2] -17.1% | [3] -1.4% | [4] -12.5% | [5] -4.7% | [6] -16.1%

CCCCCCC(=O)NC(O)C(Cl)(Cl)C(C)Cl (stereo unspecified)
inactive: [1] 1.1% | [2] -6.6% | [3] -6.2% | [4] -56.8% | [5] -19.8% | [6] 4.1%

CCOc1ccc(S(=O)(=O)OCC)cc1
inactive: [1] -15.6% | [2] -14% | [3] -25.2% | [4] 1.35% | [5] -8.45% | [6] -19.6%

C(=C\c1ccc(-c2ccccc2)cn1)/c1ccccc1
inactive: [1] -8.5% | [2] -15.8% | [3] -3.45% | [4] -26.6% | [5] 24.8% | [6] -12%

O=C1C=C(Nc2nc(O)cc(=O)[nH]2)c2ccccc2C1=O
inactive: [1] 0.75% | [2] 2.2% | [3] 1.15% | [4] -38.5% | [5] -0.4% | [6] 13.5%

CCOC(=O)C(=O)C1C(=O)Nc2ccccc21 (stereo unspecified)
inactive: [1] -12.4% | [2] -4.9% | [3] -6.35% | [4] -2.5% | [5] -18.4% | [6] -12.6%

CCOC(CN1CCCCC1)OCC
inactive: [1] -7.85% | [2] -7.6% | [3] 17.1% | [4] 8.7% | [5] -1.6% | [6] 6.65%

Nn1c(C23CC4CC(CC(C4)C2)C3)n[nH]c1=S
inactive: [1] 4.35% | [2] 5.65% | [3] 36.1% | [4] -6.85% | [5] 16.6% | [6] 28.1%

COC(=O)c1cc(C)n(C)c(=O)c1C#N
inactive: [1] 12.6% | [2] 12.5% | [3] -0.85% | [4] 22.1% | [5] 13.9% | [6] 2.9%

CCOC(=O)Nc1nc2cc(C(=O)OC)n(C)c2s1
inactive: [1] 19.4% | [2] 23.6% | [3] 25.7% | [4] 11.1% | [5] 7.4% | [6] 18.9%

CCCCCCC(O)C/C=C\CCCCCCCCO (stereo unspecified)
inactive: [1] 11.9% | [2] -20.9% | [3] 13.3% | [4] -27.6% | [5] 27.1% | [6] 18.4%

FC(F)(F)c1cc(NC(=S)SCc2ccc(Cl)cc2)ccc1Cl
inactive: [1] 22.8% | [2] 8.7% | [3] 16.2% | [4] 14.6% | [5] 13.6% | [6] 11.2%

CCOC(CN(Cc1ccccc1)CC(OCC)OCC)OCC
inactive: [1] 12.7% | [2] 8.15% | [3] 12.9% | [4] 5.85% | [5] 9.8% | [6] -4%

O=C1OC(=O)C2(Cl)C3C=CC(C3)C12 (stereo unspecified)
inactive: [1] 9.3% | [2] -8.15% | [3] -15.6% | [4] -72.6% | [5] -16.3% | [6] 4.8%

Oc1c2c(c3cccc4cccc1c43)=Nc1ccccc1S2
inactive: [1] 0.25% | [2] 3.2% | [3] 6.4% | [4] -23.6% | [5] 3.3% | [6] 7.1%

CC1(C)C(O)C(C)(C)C1O (stereo unspecified)
inactive: [1] 17.1% | [2] -17.6% | [3] 7.8% | [4] 6.95% | [5] 11.2% | [6] 10.2%

CCOC(=O)c1ccc(OCC)cc1O
inactive: [1] 2.25% | [2] -8% | [3] 0.6% | [4] -17.6% | [5] -30.4% | [6] -15.8%

O=C(NN1C(=O)CSC1c1ccc(F)cc1)c1ccncc1 (stereo unspecified)
inactive: [1] -4.2% | [2] 1.1% | [3] 4.15% | [4] -6.75% | [5] 7.95% | [6] 11.8%

CCNC1=C(OC)C(=O)C(NCC)=C(OC)C1=O
inactive: [1] -6.2% | [2] 7.25% | [3] 2.6% | [4] -33.6% | [5] 5.3% | [6] -5.8%

CCCCCCCCCCN(CCCCCCCCCC)CC(O)c1cc(-c2ccc(Cl)cc2)nc2ccccc12 (stereo unspecified)
inactive: [1] 25.6% | [2] 17.1% | [3] 39.4% | [4] 31.2% | [5] 34.6% | [6] 50.2%

CCOc1ccc(N=C2C=C(Nc3ccc(OCC)cc3)C(=Nc3ccc(OCC)cc3)C=C2Nc2ccc(OCC)cc2)cc1
inactive: [1] -17.7% | [2] -14.5% | [3] -24.2% | [4] -18.4% | [5] 2.35% | [6] -24.5%

NC(=O)C1OC1(c1ccccc1)c1ccccc1 (stereo unspecified)
inactive: [1] 20.8% | [2] 5.2% | [3] 3.05% | [4] -2.1% | [5] 4.15% | [6] 3.15%

O=C(O)[C@@H]1[C@@H]2C[C@@H]3[C@H](OC(=O)[C@@H]31)[C@@H]2O
inactive: [1] -20.9% | [2] -12.2% | [3] -25.4% | [4] 1.9% | [5] -15.8% | [6] -41.4%

Cc1ccc(S(=O)(=O)CC(=O)CC(=O)C(=O)Nc2ccc(Cl)cc2C)cc1
inactive: [1] 11.2% | [2] -0.3% | [3] -7.95% | [4] -22.4% | [5] -0.75% | [6] 27.3%

BrC12c3ccccc3C(Br)(c3ccccc31)c1ccccc12
inactive: [1] 5.95% | [2] 5.6% | [3] -3.15% | [4] -7.4% | [5] -5.3% | [6] 6.2%

C(/Cc1ccc2c(c1)OCO2)=N\NC1=NCCN1
inactive: [1] -8.5% | [2] -0.55% | [3] 1.55% | [4] -19.4% | [5] 5.2% | [6] 18.1%

COc1ccc(-c2nc3c(nc2-c2ccc(OC)cc2)C(N)=NS(=O)(=O)N3)cc1
inactive: [1] -18.9% | [2] -7.95% | [3] -19.9% | [4] 2.2% | [5] -17.6% | [6] -10.1%

CCCCC1C2C(S(=O)(=O)c3ccccc3)=NOC2C=CN1C(C)=O (stereo unspecified)
inactive: [1] -6.4% | [2] -9% | [3] 1.55% | [4] 7.55% | [5] 3.25% | [6] 10.3%

Cc1ccc(S(=O)(=O)OCC2C(COS(=O)(=O)c3ccc(C)cc3)C3C4C5C2C2C3C4C52)cc1 (stereo unspecified)
inactive: [1] -15.9% | [2] -0.3% | [3] 9.75% | [4] 13.8% | [5] -5.5% | [6] -21.5%

O=C(CCC1CCCC1)Oc1ccccc1C(=O)O
inactive: [1] -1.9% | [2] -9.65% | [3] 7.1% | [4] -42.7% | [5] 9.5% | [6] 3.4%

O=[N+]([O-])c1cc(F)c(F)cc1F
inactive: [1] -26.9% | [2] 4.15% | [3] -21.1% | [4] -32.2% | [5] -14.6% | [6] 26.9%

CCN(CC)C(=O)C1=C(C)NC(C)=C(C(=O)N(CC)CC)C1
inactive: [1] -36.7% | [2] -55% | [3] -18.6% | [4] -22.1% | [5] -8.35% | [6] -68.5%

CCOC(=O)Cn1ccc[n+]1CC(=O)c1ccccc1
inactive: [1] -14.9% | [2] 7.9% | [3] 17.4% | [4] -16.2% | [5] -15.4% | [6] -3.1%

CC1(CCl)C(=O)C=Cc2ccccc21 (stereo unspecified)
inactive: [1] 6.45% | [2] 0.7% | [3] -5.1% | [4] -6.8% | [5] 5.3% | [6] -3.45%

COC(=O)C(C#N)C1NC(=O)c2ccccc21 (stereo unspecified)
inactive: [1] 9.75% | [2] -2.4% | [3] 10.2% | [4] 1.45% | [5] -8.3% | [6] 7.15%
